Source: PubChem BioAssay (several laboratories)
This is a sample that favours compounds with a hit; in the whole collection about 2.7% have one here.
HIF-2a block – inhibitors of HIF-2a; 786-0 RCC cells HIF-2a reporter, luciferase luminescence, overnight; inhibition, % at 18.8 µM; 0.72% of 360,000 active; AID 624352;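 active = inhibition of the luminescence signal of 40% or more relative to plate controls, in a single-dose primary screen at 18.75 µM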
Shn3 inh set2 – Schnurri-3 reporter inhibition in Clone20 osteoblasts; Clone20 osteoblast Shn3 3'UTR firefly luciferase, 24 h; inhibition, % at 12.5 µM; 0.52% of 360,000 active; AID 588674;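 active = mean inhibition of at least 75% with every replicate also reaching 75%; inconclusive = mean inhibition at least 75% but some replicate below; inactive = mean inhibition below 75%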
TRPM1 prom inh – reduces MITF-dependent TRPM1 promoter luciferase signal; SK-MEL-5 TRPM1 promoter luciferase, 24 h; 0.83% of 330,000 active; inhibition, % at 12.5 µM;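 active = mean inhibition across replicates of 60% or more, whatever share of single replicates reaches that level; inconclusive = some that reach 60%, reason not given; inactive = mean inhibition across replicates below 60%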
KKLEB cytotox – CF airway cell cytotoxicity counter-screen; KKLEB CF airway cells viability, ATPlite luminescence, overnight; active compounds read low; cells stimulated with P. aeruginosa culture filtrate; activity change (cytotoxicity), % at 5 µM; 0.36% of 360,000 active;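 active = corrected activity change at or below -50% at 5 µM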
Peg3 prom inh – Peg3 promoter activity inhibition; HeLa PEG-Prom luciferase reporter, luminescence, overnight; inhibition, % at 20 µM; 1.7% of 360,000 active; AID 588405;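 active = inhibition of at least 50% at 20 µM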
CF NFkB inh – inhibitors of cystic fibrosis induced NF-kB. inhibition, % at 5 µM. 0.86% of 360,000 active. KKLEB NF-kB-GFP reporter, PAF-induced, GFP fluorescence overnight;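 active = at least 50% inhibition at 5 µM, scaled per plate between neutral and stimulator controls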;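 note: PAF is a Pseudomonas aeruginosa culture filtrate used as stimulus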
Each line names hits and unclear results; the compound was inactive in the other large screens; ! = not active in a repeat.

C[C@@H]1CN([C@H](C)CO)C(=O)c2c(c3ccccc3n2C)-c2ccccc2CO[C@H]1CN(C)Cc1ccc(Oc2ccccc2)cc1	Peg3 prom inh 57.6 (no result: TRPM1 prom inh)
Cc1ccc(S(=O)(=O)CCC(=O)N(CCCN2CCOCC2)c2nc3ccccc3s2)cc1	none
C=CCC(C(=O)OC)(C(=O)OC)c1ccccc1[N+](=O)[O-]	none
CCCCSc1nc(SCC(=O)NCc2ccco2)c2c3c(sc2n1)COC(C)(CC)C3 (configuration not stated)	Peg3 prom inh 77.2
COc1cc(OC)cc(-c2cc3nc(C)c(CCC(=O)NC(C)CCc4ccco4)c(C)n3n2)c1 (configuration not stated)	none
CC(=O)OCC(=O)C1=CCC2C3CCC4=CC(=O)C=CC4(C)C3(F)C(OC(C)=O)CC12C (configuration not stated)	none
O=C1C=CC(=Nc2ccc3c(c2)Cc2ccccc2-3)O1	none
CCN1/C(=C\c2ccc3cc(C)ccc3[n+]2CC)Sc2cc(C)c(C)cc21	Shn3 inh set2 88.9, TRPM1 prom inh 72.6
CCC(C(=O)OC)n1cnc2c(nnn2-c2ccc(C)cc2)c1=O (configuration not stated)	none (no result: TRPM1 prom inh)
COc1ccccc1CNC(=O)Nc1nc(C(N)CCc2ccccc2)cs1 (configuration not stated)	Peg3 prom inh 97 (no result: TRPM1 prom inh)
O=C(Nc1ccc2c(c1)OCCO2)C(C1CC1)n1c(=O)c(-c2ccccc2)nc2ccccc21 (configuration not stated)	none (no result: Shn3 inh set2, TRPM1 prom inh, KKLEB cytotox, Peg3 prom inh, CF NFkB inh)
CSc1cccc(NC(=O)C2CCCN(S(C)(=O)=O)C2)c1 (configuration not stated)	none (no result: TRPM1 prom inh)
CN(CCOc1ccc(Cl)cc1)C(=O)c1cccc(S(=O)(=O)N2CCN(c3ccc(F)cc3)CC2)c1	Shn3 inh set2 89
CCc1ccc(S(=O)(=O)/N=C2\C=C(Nc3cccc(C(=O)O)c3)C(=O)c3ccccc32)cc1	CF NFkB inh 95.8
O=C1c2ccccc2C(=O)C1c1nccc2ccccc12	KKLEB cytotox -65.4, Peg3 prom inh 87.6
Cc1cc(C)c(OCC(=O)OC(C)C(=O)N2CCc3ccccc32)c(C)c1 (configuration not stated)	none
CNC(=O)c1[nH]cnc1C(=O)N[C@@H](CCCCNC(=O)OC(C)(C)C)C(=O)OC(C)(C)C	none
CCC1CCCCN1S(=O)(=O)c1ccc(NC(=O)c2ccncc2)cc1 (configuration not stated)	Shn3 inh set2 87.9
CC(=O)N1CCCc2ccc(NS(=O)(=O)c3ccccc3)cc21	none
Cc1cc(N2CCN(C)CC2)nc2ccc(NC(=S)N3CCN(c4cccc(Cl)c4)CC3)cc12	none
CC[C@H](C)C1OC(=O)[C@@H](C)[C@@H](CC)NC(=O)[C@H](C)N(C)C(=O)C(C)(C)C(=O)C(C)NC(=O)[C@H](Cc2ccc(OC)cc2)N(C)C(=O)[C@H](C(C)C)N(C)C(=O)CNC(=O)[C@H](CC(C)C)N(C)C(=O)CNC1=O (some centres not stated)	KKLEB cytotox -94, Peg3 prom inh 92, CF NFkB inh 96 (no result: TRPM1 prom inh)
O=C(CCl)Nc1cccc(S(=O)(=O)NC2=NCCCCC2)c1	TRPM1 prom inh 76, Peg3 prom inh 51
CC(C)(C)n1nnnc1C(c1ccc(C(F)(F)F)cc1)N(Cc1ccc(F)cc1)Cc1ccco1 (configuration not stated)	Shn3 inh set2 89
C#Cc1cccc(Nc2nc(NCCOC)nc3ccsc23)c1	none (no result: TRPM1 prom inh)
CS(=O)(=O)Nc1ccc([N+](=O)[O-])cc1Oc1ccccc1	CF NFkB inh 69
CN(Cc1ccccc1)c1cc2c(c3c1ccn3C)C1CCC2O1 (configuration not stated)	none (no result: TRPM1 prom inh)
COC(=O)c1ccc(-c2nn(C)c(=O)c3ccccc23)cc1	none
FC(F)(F)c1cccc(NC(=S)NC(c2ccccc2)c2ccccc2)c1	Shn3 inh set2 inconclusive, Peg3 prom inh 50
CCN(CC)C(=O)[C@H]1C[C@H](CC(=O)NC/C=C(\C)CCC=C(C)C)C(=O)N2CCc3c([nH]c4cc(CCC(=O)N(C)C)ccc34)[C@]12C	Shn3 inh set2 89.8
O=C(NC1CCCCC1)C(c1ccc(F)cc1)N(Cc1cccs1)C(=O)CN1C(=O)c2ccccc2S1(=O)=O (configuration not stated)	KKLEB cytotox -75, CF NFkB inh 59
CCC1CCCCN1C(=O)CCS(=O)(=O)c1ccc2c(c1)CCN2C(C)=O (configuration not stated)	none
O=C(Nc1ccccc1Cl)c1cc(C2CCCCN2C(=O)c2ccccc2)on1 (configuration not stated)	none (no result: TRPM1 prom inh)
Cc1ccccc1C1c2[nH]c3ccccc3c2C[C@H]2C(=O)N(c3ccccc3C(=O)NCCCN3CCOCC3)C(=O)N12 (some centres not stated)	none
O=C1C(Cl)=C(NC(=O)c2ccccc2)C(=O)C(Cl)=C1NC(=O)c1ccccc1	HIF-2a block 72, Peg3 prom inh 103, CF NFkB inh 52
CN1CCN(CCCNC(=O)c2ccc(/C=C3\Sc4ccccc4N(Cc4ccc(F)cc4)C3=O)cc2)CC1	Peg3 prom inh 104
CCc1ccc(OCc2n[nH]c(=S)n2C(C)CCCC(C)C)cc1 (configuration not stated)	Peg3 prom inh 111
